Hit rate of the full screen: of about 340,000 compounds, about 3,300 (0.97%) were called active. Roughly 9% stayed inconclusive and do not appear here. Calls follow the shape of the dose curve; as a rule, active = well fitted inhibition curve with a large enough effect; inconclusive = small, poorly fitted or top-dose-only effect, or effect the other way; inactive = flat fitted curve, though single readings scatter. Some of the results follow.
experiment: qHTS Assay for Modulators of miRNAs and/or Inhibitors of miR-21; conditions: HeLa miR-21-FLuc reporter, luciferase luminescence, 48 h; actives lower the signal; also: nearly all actives have a fitted effect of over 55% in size
Procedure, shortened: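 HeLa cells stably expressing CMV-driven firefly luciferase with a downstream miR-21 binding sequence, endogenously expressing miR-21, were treated with titrations (up to about 40uM final) for 48 hours at 37 degree Celsius. Luciferase luminescence was read after lysis.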
Potency is read from the fitted curve at half-maximal effect.

Potency, active:
C/C(=N\OCc1cccc(C(=O)O)c1)c1ccc(Cl)cc1 0.0414 µM
O=C(COc1ccccc1Cl)NC(=O)NC1CCCC1 8.26 µM
CN(C)/C=C/C(=O)c1cnc(-c2ccccc2Cl)s1 18.5 µM
O=C(NCc1ccccc1)c1cccc(COc2ccc3c(c2)CCC3)c1 0.585 µM
COc1ccc(CC(=O)Nc2cc3oc4ccccc4c3cc2OC)cc1 14.7 µM
COc1ccc(/C=N/Nc2nncc3ccccc23)c(OC)c1 5.85 µM
O=C(NCCC1=CCCCC1)c1cnc2n(c1=O)CCS2 6.56 µM
O=c1c2cc(-c3ccccc3)sc2nc2n1N=C(c1cccs1)CS2 0.414 µM
O=C(O)c1cc(N/N=C/C=C/c2ccccc2)ccc1Cl 0.826 µM
C#CCNC(=O)/C=C/c1ccc(OC)cc1 13.1 µM
Cc1ccc(Cn2nc(C)cc2C(=O)Nc2ccccc2Cl)cc1 7.36 µM
COc1cccc2cc(-c3nnc(Nc4c(F)cccc4F)s3)c(=O)oc12 1.04 µM
Cc1ccc(-c2onc3ccc(C(=O)O)cc23)cc1 1.17 µM
N/C(=N\OC(=O)c1ccco1)c1ccccc1 5.21 µM
Cc1ccc(-n2ncc3c(SCc4ccccc4)ncnc32)cc1 3.29 µM
CC1CCC/C(=C\Nc2ccc(O)cc2)C1=O (stereo not given) 10.4 µM
CCOC(=O)N/N=C\C=C\c1ccc2c(c1)OCO2 7.36 µM
CSc1ccccc1NC(=O)c1cccc(S(=O)(=O)N2CCN(C)CC2)c1 14.7 µM
Nc1nc(CSC(=S)N2CCOCC2)nc(Nc2ccccc2)n1 3.69 µM
Cc1ccc(C2=NNC3(CCOC(C)(C)C3)S2)cc1 (stereo not given) 3.69 µM
Clc1ccc(-n2ncc3c(N4CCCC4)ncnc32)cc1 0.0656 µM
COc1ccc(N=c2sc3ccccc3n2C)cc1 3.29 µM
Cc1ccc2c(c1)sc1nc(=O)n(-c3ccccc3)c(=O)n12 0.131 µM
Nc1c(C(=O)Nc2ccccc2Br)sc2nc(-c3cccs3)ccc12 7.36 µM
O=C(N/N=C/c1cn(-c2ccccc2)nc1-c1cc2ccccc2o1)c1ccccc1Br 0.927 µM
O=c1c2ccccc2nnn1COc1cccc2ccccc12 14.7 µM
COc1ccc(OCC(=O)Nc2ccc(-c3nc4cc(Cl)ccc4o3)cc2)cc1 2.93 µM
COc1ccc2cc(-c3ccn[nH]3)ccc2c1 0.927 µM
CC(=O)c1sc(NC(=O)c2ccccc2F)nc1-c1ccccc1 3.29 µM
Cc1ccc2nc(NC(=S)NC(=O)c3ccco3)sc2c1 0.736 µM
Brc1ccc(/C=N/Nc2ccc3ccccc3n2)cc1 2.61 µM
CCOC(=O)c1c(C)c(C(=O)NCCc2ccccc2)c(C)n1C 11.7 µM
COCCn1c(C(F)(F)F)ccc(NC(=O)c2ccccc2)c1=O 1.85 µM
Cc1ccc2oc(C(=O)N3CCCCCC3)c(C)c2c1 6.56 µM
CCOc1ccc(-c2cn3nc(CC(C)C)sc3n2)cc1 2.93 µM
Cc1csc2nc(CSc3nc4ccccc4o3)c(Br)n12 4.65 µM
C/C(=N\NC(=O)c1nn(C)c(C)c1Br)c1cccc(NC(=O)c2ccc(F)cc2)c1 1.85 µM
O=C1CCNc2ccc(-c3ccccc3)cc21 6.56 µM
C=COC(=O)CSc1nc(-c2cccs2)ccc1C#N 0.927 µM
Cc1cc(C(=O)O/N=C(\N)c2ccncc2)ccc1[N+](=O)[O-] 2.33 µM
C/C(CCc1ccc2c(c1)OCO2)=N\NC(=O)c1ccccc1 13.1 µM
CN(c1ccccc1)c1nc2ccsc2c(=O)s1 12.6 µM
Cc1nc(SCc2ccccc2)nc2c1CCC2 5.85 µM
O=C(/C=C/c1ccccc1)NCCC1=CCCCC1 5.85 µM
COc1ccc(CNc2nc3nc(C)c(Cl)c(C)n3n2)cc1 16.5 µM
CCN(CC)N=Nc1[nH]nc2nc(C)cc(C)c12 16.5 µM
Cc1nn(-c2ccccc2)c(N)c1-c1ccccc1 6.56 µM
Nc1ccc2c(c1)sc1ccccc12 6.56 µM
Cc1ccc(N/C=C2/Sc3ccccc3NC2=O)cc1 4.14 µM
Cc1ccc(NC(=O)c2cnc3ccccc3n2)cc1C 1.31 µM
NC(=O)c1cnn(-c2ccc3ccccc3c2)c1N 16.5 µM
O=C1c2ccccc2-c2nc3ccccc3cc21 1.47 µM
C/C(=N\NC(=O)c1cccc(N/N=C(\C)c2ccco2)c1)c1ccco1 6.56 µM
Nc1c(-c2ccc3c(c2)OCCO3)oc2ccccc2c1=O 2.93 µM
CCSc1nc(N)nc(-c2cccs2)c1C#N 16.5 µM
Oc1ccc(/C=N/Nc2ccc(C(F)(F)F)cn2)cc1O 10.4 µM
Cc1cccnc1Nc1nc(-c2ccc(O)cc2)cs1 3.29 µM
Cc1ccc(CNc2ccc3c(c2)ncn3C)cc1 3.29 µM
Clc1ccc(OCCSc2ncccn2)c(Br)c1 1.31 µM
COCc1cc(C)nc2sc(C(=O)Nc3cc(C)ccc3F)c(N)c12 7.36 µM
Clc1ccccc1OCCn1nnc2ccccc21 13.1 µM
N/C(=N\OC(=O)CSc1ccccc1)c1ccc([N+](=O)[O-])cc1 4.65 µM
COc1ccc(-c2noc(-c3cc(C(C)C)[nH]n3)n2)cc1 3.29 µM
C/C(=N\NC(=O)c1nn(C)c(C)c1Br)c1cccc(NC(=O)c2ccoc2C)c1 3.69 µM
CC1Oc2ccccc2N(CC(=O)NCc2ccccc2)C1=O (stereo not given) 9.27 µM
CCN(/C=N/c1sc2c(c1C#N)CCCCC2)CC 3.69 µM
CCCCC#Cc1ccc2c(c1)COc1c3ccccc3nn1-2 2.07 µM
O=C(/C=C/c1ccc(F)cc1)NCCC1=CCCCC1 7.36 µM
COc1ccc2nc(NC(=O)c3ccc(Br)s3)sc2c1 1.17 µM
Cc1cc(C)n2c(Br)c(CSc3nc4ccccc4s3)nc2n1 4.14 µM
COc1cc(/C=N/OCC(=O)NC2CCCCC2C)ccc1OCc1ccc(Cl)cc1 (stereo not given) 4.65 µM
O=C(CSc1nnc(-c2ccccn2)o1)Nc1cccc(Cl)c1 1.85 µM
BrC(=C\c1ccccc1)/C=N/Nc1nc2ccccc2[nH]1 16.5 µM
CCS(=O)(=O)c1ccc2oc(Nc3ccccc3Cl)nc2c1 1.85 µM
O=c1cc(-c2ccccc2Cl)oc2cc(O)cc(O)c12 10.4 µM
Cc1nnc(NC(=O)c2cc3ccccc3o2)s1 8.26 µM
CC(C)c1ccc(NC(=O)C2=NNC(=O)CC2)cc1 2.33 µM
Cc1cc(N2CCOCC2)n2ncc(-c3ccc(Cl)cc3)c2n1 0.414 µM
Cc1ccccc1-c1nnc(SCC(=O)N2CCCC2)o1 7.36 µM
CC(=O)c1sc2nc(-c3cccs3)ccc2c1N 14.7 µM
COc1ccc(C(=O)Cc2ccc(F)cc2)c(OC)c1 13.1 µM
CC(C)(C)C(=O)Nc1nnc(CCc2ccccc2)s1 2.93 µM
O=C(CCc1ccccc1)Nc1cc2c(cc1Cl)OCCO2 2.61 µM
O=C(COc1ccccc1Cl)Nc1ccccc1C(=O)N1CCCCC1 6.56 µM
Cc1c(-c2nsc(NC(=O)c3cccs3)n2)nnn1-c1ccc(Cl)cc1 2.07 µM
CC1CCN(C(=O)CSc2nc3ccccc3[nH]2)CC1 2.93 µM
COc1ccc(-c2nc(C#N)c(NCc3ccco3)o2)cc1 9.27 µM
CCSc1nnc2ccc(-c3ccc(C)cc3)nn12 16.5 µM
O=C(OCc1ccccc1)N1CCc2ccccc21 1.17 µM
Cc1c(/C(O)=C2/C(=O)C(=O)N(Cc3cccnc3)C2c2cccs2)cnn1-c1ccccc1 (stereo not given) 5.21 µM
COc1ccc(Nc2oc(-c3ccccc3)nc2C#N)cc1 1.85 µM
COc1ccc(C(=O)N=c2sc3c(C)ccc(OC)c3n2C)cc1 0.185 µM
CCCc1ccc2oc(C(=O)N(C)Cc3ccn[nH]3)c(C)c2c1 10.4 µM
Cc1ccc(Nc2nc(N)nc(CSc3nnc(C)s3)n2)cc1 7.36 µM
CCN(CC)C(=O)c1ccc(-c2cccs2)s1 6.56 µM
Cc1cc(C)n2ncc(/C(N)=N/OC(=O)c3ccccc3F)c2n1 1.85 µM
O=C(CSc1nccn1-c1ccccc1)Nc1nc2ccccc2s1 6.56 µM
O=C(c1ccc(F)cc1)c1ccc(N2CCCCC2)cc1 4.65 µM
N#Cc1c(N2CCOCC2)nsc1-c1ccccc1 13.1 µM
N#Cc1ccccc1NC(=O)c1ccc2c(Cl)c3c(nc2c1)CCCC3 2.93 µM

From PubChem BioAssay AID2289 (National Center for Advancing Translational Sciences (NCATS), 2010)
